An excerpt weighted towards active compounds, which were near 0.78% of everything screened.
BLM inh = Bloom syndrome helicase (human) inhibition; P54132; recombinant BLM DNA unwinding, fluorescence dequenching; Potency, µM (highest dose often 56.1 µM), inactives show top-dose activity change, negative = inhibition, hits mostly inhibitors; hit rate 0.2% among 350,000; AID 2528;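 further: plate controls were vehicle for no effect and no enzyme for full effect; nearly all actives have a fitted effect of over 35% in size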
RECQ1 helicase = blocks DNA unwinding by human RECQ1 | P46063 | RECQ1 DNA unwinding, red fluorescence kinetic read | Potency, µM (top dose mostly 57.3 µM), without a hit: at the highest dose activity, negative = inhibition, most hits filed as inhibitors | hit rate 0.54% among 240,000 | AID 2549;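 further: plate controls were vehicle for no effect and no enzyme for full effect; nearly all actives have a fitted effect of over 30% in size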
Target sequence (P46063 whole entry, looked up): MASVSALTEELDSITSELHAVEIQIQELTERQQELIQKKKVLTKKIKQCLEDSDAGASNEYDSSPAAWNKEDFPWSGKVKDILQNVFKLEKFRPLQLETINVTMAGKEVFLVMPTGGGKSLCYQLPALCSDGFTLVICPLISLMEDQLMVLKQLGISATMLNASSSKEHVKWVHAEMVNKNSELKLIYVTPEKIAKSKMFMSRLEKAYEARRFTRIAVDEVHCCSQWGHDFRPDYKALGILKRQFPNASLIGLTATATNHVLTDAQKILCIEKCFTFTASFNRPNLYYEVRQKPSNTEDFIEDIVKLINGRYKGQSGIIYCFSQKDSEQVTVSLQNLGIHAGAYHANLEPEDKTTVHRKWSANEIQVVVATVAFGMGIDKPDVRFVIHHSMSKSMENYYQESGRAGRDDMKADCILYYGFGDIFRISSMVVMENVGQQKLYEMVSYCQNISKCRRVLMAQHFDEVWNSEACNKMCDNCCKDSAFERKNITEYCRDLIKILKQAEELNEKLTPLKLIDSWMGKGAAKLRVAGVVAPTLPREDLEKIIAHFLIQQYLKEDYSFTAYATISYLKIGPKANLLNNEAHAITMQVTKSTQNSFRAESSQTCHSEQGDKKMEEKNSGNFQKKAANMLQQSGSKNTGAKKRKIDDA
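RECQ1T1 50 nM; forked duplex (20 bp + 30-nt ss tails) 200 nM, ATP 2 mM final; pH 8.0, 2 mM MgCl2, 2.5 ug/ml poly(dI-dC); 15 min compound preincubation; discontinuous kinetic read over 2 h at RT.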
L3MBTL1 block = inhibitors of human L3MBTL1; Q9Y468; AlphaScreen L3MBTL1–H3K9me1 peptide binding; Potency, µM (doses to about 57.1 µM), for inactives: top-dose activity, negative = inhibition, hits mostly inhibitors; hit rate 0.66% among 230,000; further: nearly all actives have a fitted effect of over 60% in size
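First, the protein-peptide complex forms for 30 min at room temperature (L3MBTL1 50 nM, biotinylated H3K9me1 peptide 75 nM). Next, compounds are pin-transferred and incubated 30 min. Finally, AlphaScreen beads are added and read after 30 min.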
APEX1 inh = APE1 (human) endonuclease inhibition. P27695. recombinant APE1, TAMRA/BHQ-2 abasic DNA cleavage fluorescence. Potency, µM (series often up to 65.8 µM), without a hit: at the highest dose activity change, negative = inhibition, most hits filed as inhibitors. hit rate 0.35% among 350,000. AID 2517;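 further: plate controls were vehicle for no effect and reference inhibitor for full effect; nearly all actives have a fitted effect of over 55% in size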
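Step 1: APE1 (0.75 nM) with compound, 15 min RT. Step 2: add 50 nM fluorophore/quencher THF duplex. Step 3: three fluorescence reads 60 s apart (525/598 nm); read 3 minus read 1 = reaction progress.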
An asterisk follows results filed as active; i = inactive; ? = inconclusive; . = no result shown; ! = repeats disagree; [ ] = dose if it differs, or a comment. The call rests on the fitted dose curve; in most records, active means well fitted curve in the direction sought with a large enough effect; inconclusive means small, poorly fitted or top-dose-only effect, or another doubt; inactive means no such curve, though single readings can be large; an effect the other way counts as inactive or inconclusive. Unless noted, on the % scale 0 is the no-effect control and ±100 the full control effect; potency means the concentration at half of the fitted maximal effect.

SMILES | BLM inh | RECQ1 helicase | L3MBTL1 block | APEX1 inh
CCc1cccc2cc(C(O)CNC(C)(C)C)oc12 (configuration not stated) | 1% | 10% | . | 19%
O=C(N/N=C/c1ccc([N+](=O)[O-])s1)c1cccc(Br)c1 | -17% | -10% | -4% | 22µM*
Cc1ccc(S(=O)(=O)Oc2ccc(N=Nc3ccc(-c4ccc(N=Nc5c(O)ccc6cc(S(=O)(=O)O)cc(S(=O)(=O)O)c56)c(C)c4)cc3C)cc2)cc1 | . | 25µM* | . | 35µM*
CCC1CN(C(=O)N2CCC(C(=O)NCCc3ccc(C)cc3)CC2)c2ccccc2O1 (configuration not stated) | -5% | . | . | .
O=C1c2c(O)ccc([N+](=O)[O-])c2C(=O)c2c([N+](=O)[O-])ccc(O)c21 | . | -29% | . | ?
Clc1ccc(-c2cnnc(-c3ccccn3)n2)cc1 | . | . | 3.2µM* | 7%
COc1cccc(CNc2nc3ccccc3c3nc(-c4cccc(C)c4)nn23)c1 | -9% | . | . | .
Cc1c(Cn2cnc3c(cnn3C(C)(C)C)c2=O)cccc1C(F)(F)F | . | . | . | -2%
COC(=O)N1CCN(/[N+]([O-])=N/Oc2ccc([N+](=O)[O-])cc2[N+](=O)[O-])CC1 | -1% | i | . | 2%
COc1cc(/C=N/NC(=O)c2cncc(Br)c2)cc([N+](=O)[O-])c1O | -12% | 6% | 32µM* | -5%
CCN(CC)CCNC(=O)c1c(C)[nH]c(/C=C2\C(=O)Nc3ccc(F)cc32)c1C | 37% | . | . | .
Nc1ccccc1N=Nc1ccccc1N | -3% | . | 8.9µM* | 16%
CSc1nc(N2CCN(CCO)CC2)c2sc3nc(-c4ccco4)c4c(c3c2n1)CCC4 | 13µM* | -2% | -7% | 17%
Cc1cc(C)cc(OCC(=O)Nc2nonc2-c2ccc(Br)cc2)c1 | -6% | . | . | .
CCc1ccc(S(=O)(=O)/N=C2/C=C(Sc3ncn[nH]3)C(=O)c3ccccc32)cc1 | 22µM* | ? | ? | ?
O=C(N/N=C/c1c(O)ccc2ccccc12)c1ccc(Br)o1 | -18% | . | . | 15µM*
CC(C)C(C)(C#N)NC(=O)CSc1nc2scc(-c3ccco3)c2c(=O)n1-c1ccccc1 (configuration not stated) | ? | 20µM* | -1% | ?
Nc1nc(CN2CCCCCC2)nc(Nc2ccccc2)n1 | 1% | -21% | 28µM* | -3%
COc1c(O)cc2c(c1O)[C@@H]1O[C@H](CO)[C@@H](O)[C@H](O)[C@H]1OC2=O | -2% | . | . | 8%
CC(/C=C/C=C(C)/C=C/C(=O)O)=C\C=C\C=C(C)\C=C\C=C(C)\C=C\C(=O)O | . | 11µM* | . | 2.5µM*
O=C1c2cccc3cccc(c23)C(=O)N1CC1CCN(CC(O)COCc2ccc3c(c2)OCO3)CC1 (configuration not stated) | 124% | 9% | 4µM* | 9%
Cc1c(NC(=S)N/N=C/c2cc([N+](=O)[O-])ccc2O)c(=O)n(-c2ccccc2)n1C | -21% | i | 32µM* | 0%
CC(C)(C)n1ncc2c(=O)n(Cc3ccccc3F)cnc21 | . | . | . | -8%
CN(Cc1ccccc1)c1nc(CN2CCOCC2)nc2scc(-c3ccccc3)c12 | -5% | 0% | -20% | -1%
N#Cc1c(N2CCCC2)nc(N)c2c(N)nc(N3CCCC3)cc12 | 2.8µM* | ? | ? | ?
SMILES | BLM inh | RECQ1 helicase | L3MBTL1 block | APEX1 inh
CC(C)NC(=O)c1cnc2sc(N3CCCCCC3)nn2c1=O | -5% | . | . | .
O=C(N/N=C/c1c(O)ccc2ccccc12)c1ccc[n+](CCO)c1 | -1% | -8% | 35µM* | -6%
N#CC1=C(N)SC(N)=C(C#N)C1c1ccoc1 | ? | -14% | 5µM* | ?
CCOC(=O)C1=C(CSc2nc(-c3ccccc3)ccc2C#N)OC(N)=C(C#N)C1c1ccccc1 (configuration not stated) | -17% | 22µM* | . | -2%
COc1cccc(Cn2ncc3c4sc(B(O)O)cc4n(C)c3c2=O)c1 | . | . | 2% | 9.5µM*
COc1ccc(C2C(C#N)=C(N)Oc3c2oc(CO)cc3=O)cc1 (configuration not stated) | -4% | -1% | . | -5%
CCn1c(CSc2nnc(-c3cccnc3)n2-c2ccccc2C)nc2cc(C(=O)O)ccc21 | -16% | 32µM* | ? | ?
CCOc1ccccc1N1C(=O)CC(Nc2ccc(N3CCOCC3)cc2)C1=O (configuration not stated) | 5% | 0% | 28µM* | 7%
O=C1NC(=S)N/C1=C/c1cccn1-c1ccc([N+](=O)[O-])cc1 | -18% | 28µM* | ? | ?
O=C(O)c1ccc(NC2=C/C(=N/S(=O)(=O)c3ccccc3)c3ccccc3C2=O)cc1 | 14µM* | -7% | . | ?
COc1ccc(-c2c3c(=O)n(C)c(=O)n(C)c3c3n2-c2ccccc2NC3c2ccco2)cc1 (configuration not stated) | -3% | . | . | .
Nc1nnc(-c2cccc3ccccc23)o1 | . | . | . | -3%
Oc1ccc2ccccc2c1N=Nc1ccccc1F | -2% | -20% | 8.9µM* | -3%
Cc1c(C(=O)OCCOC(C)C)[nH]c2c1C(=O)CC(C)(C)C2 | 1% | -2% | 3% | 1%
O=S(=O)(c1cc(O)ccc1O)c1cccc2c(S(=O)(=O)c3cc(O)ccc3O)cccc12 | . | . | 3.2µM* | 2.1µM*
C/C=C/C=C/C=O | . | 4% | . | -2%
COc1ccc(C(=O)CSc2nnc(-c3ccco3)n2C)cc1 | 3% | i | 0% | -2%
COc1cccc2c1C(=O)c1c(O)c3c(c(O)c1C2=O)C[C@](O)(C(C)=O)C[C@H]3O[C@@H]1C[C@@H](N)[C@@H](O)[C@@H](C)O1 | . | . | -9% | 21µM*
C=CCCC/C=C(/C)C(OCc1ccc(OC)cc1)C(CC/C=C(\C)C(N)=O)OC (configuration not stated) | -3%[12.4 µM] | i[11.5 µM] | . | 8%[12.4 µM]
Clc1cccc(Cl)c1C1Nc2cccc3cccc(c23)N1 | -12% | . | 14µM* | 35%
COc1ccc(-c2oc3ccccc3c(=O)c2O)cc1 | -4% | 5% | . | -2%
O=c1c(O[C@@H]2O[C@H](CO)C(O)C2O)c(-c2ccc(O)c(O)c2)oc2cc(O)cc(O)c12 (some centres not stated) | . | . | 14µM* | -33%
CCN(CC)c1ccc2nc3c4ccccc4c(=O)cc-3oc2c1 | -22% | . | . | -20%
CC(C)(C)n1ncc2c(=O)n(Cc3ccc(F)cc3)cnc21 | . | . | . | 12%
Cc1ccc(-c2nn(-c3ccccc3)cc2C(=O)O)o1 | 1% | 32µM* | 2.8µM* | ?

Source: PubChem BioAssay
